Inconclusive results are not listed. The source made the active and inactive calls. Calls follow the shape of the dose curve; as a rule, active = well fitted inhibition curve with a large enough effect; inconclusive = small, poorly fitted or top-dose-only effect; inactive = flat fitted curve, though single readings scatter. Where a SMILES comes first, the peptide text is derived from it. The star is where a group is joined. AMC = Cc1cc(=O)oc2cc(N*)ccc12; Cbz = O=C(OCc1ccccc1)*
Legend:
CRL-7250 = normal cell line; assay: Cytotoxic Profiling of Annotated Libraries Using Quantitative High-Throughput Screening (AID 1296008); details: Five cell lines viability, CellTiter-Glo ATP luminescence, 48-72 h; max response: stronger effect = lower value; as to max response: % is scaled to controls: 0 for no effect and ±100 for the full control effect
Summary of the method: (§1)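 Compounds were pin-transferred onto cells and incubated 48 or 72 hr at 37 degree Celsius, 95% humidity. CellTiter-Glo was added, plates sat 10 min at room temperature, then ATP-coupled luminescence was imaged as the viability read-out.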

HEK293 = assay: as above; details: Five cell lines viability, CellTiter-Glo ATP luminescence, 48-72 h; max response: stronger effect = lower value
Summary of the method: as §1

HaCat [1] = assay: as above; details: Five cell lines viability, CellTiter-Glo ATP luminescence, 48-72 h; max response: stronger effect = lower value
Summary of the method: as §1

KB-3-1 = assay: as above; details: Five cell lines viability, CellTiter-Glo ATP luminescence, 48-72 h; max response: stronger effect = lower value
Summary of the method: as §1

NIH3T3 = assay: as above; details: Five cell lines viability, CellTiter-Glo ATP luminescence, 48-72 h; max response: stronger effect = lower value
Summary of the method: as §1

HACAT [2] = assay: qHTS assay to identify novel small-molecules to repurpose for Merkel cell carcinoma treatment (AID 1296009); details: MCC and control cell lines, CellTiter-Glo viability, 72 h; at 44.8 µM (top of the series) unless noted
Summary of the method: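 qHTS format: cells treated with library compounds in DMSO across 8 (NPC) or 11 (MIPE) concentrations. Readout after 72 hr at 37 degree celsius was CellTiter-Glo luminescence.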

Measured: max response
Also: nearly all actives have a fitted effect of over 60% in size.

COC(=O)C1=COC(OC2OC(CO)C(O)C(O)C2O)C2C(C)C(OC(=O)/C=C/c3ccc(O)cc3)C(O)C12 (stereo unspecified)
inactive: CRL-7250 0.486% | HEK293 -0.112% | HaCat [1] | KB-3-1 1.09% | NIH3T3 -1.55% | HACAT [2] inactive [at 17.4 µM]

CC(O)C/C=C/C=C/C(=O)OC1C=C2COC(=O)C2(O)C2(C)CCCC(C)(C)C12 (stereo unspecified)
inactive: CRL-7250 | HEK293 -13.6% | HaCat [1] | KB-3-1 5.12% | NIH3T3 -2.82% | HACAT [2]

O=C(/C=C/c1ccc(O)cc1)OC[C@@]1(O)C=C[C@@H]2C(C(=O)O)=CO[C@@H](O[C@@H]3O[C@H](CO)[C@@H](O)[C@H](O)[C@H]3O)[C@@H]21
inactive: CRL-7250 -3.16% | HEK293 -5.68% | HaCat [1] | KB-3-1 | NIH3T3 2.82% | HACAT [2] inactive [at 17.4 µM]

CC1=C2CC(=O)C(C)CC/C=C(\C)CC2OC1=O (stereo unspecified)
inactive: CRL-7250 | HEK293 -1.49% | HaCat [1] | KB-3-1 1.48% | NIH3T3 2.98% | HACAT [2]

NC(=O)c1ccc(F)c2c1C[C@@H](N(C1CCC1)C1CCC1)CO2
inactive: CRL-7250 | HEK293 -5.17% | HaCat [1] | KB-3-1 4.79% | NIH3T3 3.88% | HACAT [2]

O=C(/C=C/c1ccccc1)O[C@@H]1[C@@H](CO)O[C@@](CO)(O[C@H]2O[C@H](CO)[C@@H](O)[C@H](O)[C@H]2O)[C@H]1O
inactive: CRL-7250 | HEK293 0.967% | HaCat [1] | KB-3-1 -2.31% | NIH3T3 2.88% | HACAT [2] inactive [at 17.4 µM]

N#CN1CCC[C@@H](n2nc(-c3ccc(Oc4ccc(F)cc4F)cc3)c(C(N)=O)c2N)C1
inactive: CRL-7250 -1.33% | HEK293 -4.05% | HaCat [1] | KB-3-1 | NIH3T3 1.04% | HACAT [2]

COc1ccc(C2COc3cc(O)ccc3C2)c(O)c1OC (stereo unspecified)
inactive: CRL-7250 | HEK293 -9.14% | HaCat [1] | KB-3-1 1.88% | NIH3T3 -7.34% | HACAT [2]

COCC1OC(n2cnc3c(=O)[nH]cnc32)C(O)C1O (stereo unspecified)
inactive: CRL-7250 | HEK293 -3.16% | HaCat [1] | KB-3-1 2.47% | NIH3T3 -2.27% | HACAT [2]

CCC12CCCN3CCc4c(n(c5ccccc45)C(O)C1)C32 (stereo unspecified)
inactive: CRL-7250 -2.83% | HEK293 -7.92% | HaCat [1] | KB-3-1 | NIH3T3 -1.2% | HACAT [2]

Cc1cc(=O)oc2cc(NC(=O)[C@H](CCC(=O)O)NC(=O)[C@H](CC(C)C)NC(=O)[C@H](CC(C)C)NC(=O)OCc3ccccc3)ccc12 (Cbz-Leu-Leu-Glu-{AMC})
inactive: CRL-7250 -3.16% | HEK293 -3.22% | HaCat [1] | KB-3-1 3.3% | NIH3T3 -20.3% | HACAT [2]

COc1cc(C(O)C2COC(c3ccc(OC4OC(CO)C(O)C(O)C4O)c(OC)c3)C2CO)ccc1O (stereo unspecified)
inactive: CRL-7250 -6.83% | HEK293 -1.12% | HaCat [1] | KB-3-1 8.83% | NIH3T3 -19.8% | HACAT [2] inactive [at 17.4 µM]

CC1(C(=O)O)CCCC2(C)C3CC4C5CC3(CCC12)CC45C (stereo unspecified)
inactive: CRL-7250 -3.47% | HEK293 2.22% | HaCat [1] | KB-3-1 4.9% | NIH3T3 -21.3% | HACAT [2]

CC(C)c1ccc2c(c1)C(=O)CC1C(C)(C(=O)O)CCCC21C (stereo unspecified)
inactive: CRL-7250 -5.24% | HEK293 -1.52% | HaCat [1] | KB-3-1 -0.919% | NIH3T3 -2.58% | HACAT [2]

C[C@@H]1CCC2C(C)(C)[C@H](O)[C@H](O)C[C@]2(C)[C@@]12Cc1c(O)cc3c(c1O2)CN(CCCC(=O)O)C3=O (stereo partly specified)
inactive: CRL-7250 -7.06% | HEK293 -1.57% | HaCat [1] | KB-3-1 3.58% | NIH3T3 4.1% | HACAT [2] inactive [at 17.4 µM]

COc1cc(Nc2ccc([N+](=O)[O-])cc2C(=O)O)cc2ccccc12
inactive: CRL-7250 -0.179% | HEK293 1.77% | HaCat [1] | KB-3-1 -5.92% | NIH3T3 -2.53% | HACAT [2]

Cc1cc(OCCN2CCOCC2)nn1-c1ccc2ccccc2c1
inactive: CRL-7250 -11.2% | HEK293 -15.6% | HaCat [1] | KB-3-1 -10.7% | NIH3T3 2.01% | HACAT [2]

C/C(=C\CC[C@H](CO)[C@@H]1CC[C@]2(C)C3=C(CC[C@@]12C)[C@@]1(C)CCC(=O)C(C)(C)C1CC3)C(=O)O (stereo partly specified)
inactive: CRL-7250 -4.82% | HEK293 -7.09% | HaCat [1] | KB-3-1 6.51% | NIH3T3 -2.55% | HACAT [2] inactive [at 17.4 µM]

O=C(Nc1ccn(Cc2c(F)cccc2C(F)(F)F)n1)c1c(F)cccc1F
inactive: CRL-7250 -12.9% | HEK293 1.72% | HaCat [1] | KB-3-1 | NIH3T3 2.19% | HACAT [2] inactive [at 9.27 µM]

COC(=O)C1=COC(O[C@@H]2O[C@H](CO)[C@@H](O)[C@H](O)[C@H]2O)[C@@H]2[C@@](C)(O)[C@@H](OC(=O)/C=C/c3ccccc3)C[C@]12O (stereo partly specified)
inactive: CRL-7250 1.9% | HEK293 -1.35% | HaCat [1] | KB-3-1 | NIH3T3 4.01% | HACAT [2] inactive [at 17.4 µM]

C=C1C(=O)O[C@@H]2/C=C(\C)CC/C=C(\C(=O)O[C@@H]3O[C@H](CO)[C@@H](O)[C@H](O)[C@H]3O)CC[C@@H]12
inactive: CRL-7250 4.73% | HEK293 -0.494% | HaCat [1] | KB-3-1 -8.71% | NIH3T3 -22.6% | HACAT [2] inactive [at 17.4 µM]

CC(NC(=O)c1ccccc1N)C(=O)O (stereo unspecified)
inactive: CRL-7250 2.02% | HEK293 4.67% | HaCat [1] | KB-3-1 9.06% | NIH3T3 0.106% | HACAT [2]

C=C(CCO)C(=O)OCC1OCC(OC(=O)C(=C)CCO[C@@H]2O[C@H](CO)[C@@H](O)[C@H](O)[C@H]2O)C(O)C1O (stereo partly specified)
inactive: CRL-7250 -6.14% | HEK293 0.294% | HaCat [1] | KB-3-1 4.34% | NIH3T3 -5.54% | HACAT [2] inactive [at 17.4 µM]

CC(=O)/C=C/[C@H]1[C@](C)(O)[C@@H](O)[C@H](O)C2C(C)(C)CCC[C@@]21C (stereo partly specified)
inactive: CRL-7250 -11.3% | HEK293 -5.03% | HaCat [1] | KB-3-1 -3.39% | NIH3T3 | HACAT [2]

CC(C)=CC[C@H]1O[C@]2(O)C([C@H]3CCC4[C@@]5(C)CC[C@H](O[C@@H]6O[C@H](CO)[C@H](O)[C@H](O[C@@H]7O[C@H](CO)[C@@H](O)[C@H](O)[C@H]7O)[C@H]6O[C@@H]6O[C@@H](C)[C@H](O)[C@@H](O)[C@H]6O)C(C)(C)C5CC[C@@]4(C)[C@]3(C)[C@H]2O)[C@@]1(C)O (stereo partly specified)
inactive: CRL-7250 0.206% | HEK293 2.46% | HaCat [1] | KB-3-1 9.9% | NIH3T3 0.989% | HACAT [2] inactive [at 9.27 µM]

CC(=O)O[C@H]1C[C@@H](O)C(C)(C)C2C[C@@H](OC(C)=O)[C@@]3(C)C4=CCC(C(CO)CC(O)C5OC5(C)C)[C@]4(C)CCC3[C@]21C (stereo partly specified)
inactive: CRL-7250 | HEK293 -1% | HaCat [1] | KB-3-1 | NIH3T3 -1.52% | HACAT [2] inactive [at 17.4 µM]

C/C=C(\C)C(=O)O[C@H]1C=CC(=O)O[C@H]1/C=C/[C@H](O)[C@@H](C)O
inactive: CRL-7250 4.14% | HEK293 -103% | HaCat [1] | KB-3-1 | NIH3T3 -1.43% | HACAT [2]

O=C(/C=C/c1ccc(O)cc1)OC[C@H]1O[C@@H](O/C(=C\c2ccccc2)C(=O)O)[C@H](O)[C@@H](O)[C@@H]1O
inactive: CRL-7250 | HEK293 -7.06% | HaCat [1] | KB-3-1 | NIH3T3 4.52% | HACAT [2] inactive [at 17.4 µM]

C=C1CC[C@@H]2[C@@](C)(CO[C@@H]3O[C@H](CO)[C@@H](O)[C@H](O)[C@H]3O)[C@H](O)CC[C@@]2(C)[C@@H]1CC/C(C)=C/CO[C@@H]1O[C@H](CO)[C@@H](O)[C@H](O)[C@H]1O
inactive: CRL-7250 | HEK293 -9.45% | HaCat [1] | KB-3-1 -3.96% | NIH3T3 -12.7% | HACAT [2] inactive [at 17.4 µM]

O=C(O)[C@H]1Cc2ccccc2CN1
inactive: CRL-7250 1.62% | HEK293 4.72% | HaCat [1] | KB-3-1 0.759% | NIH3T3 4.47% | HACAT [2] inactive [at 4.96 µM]

COc1ccnc(CCc2nc3ncccc3[nH]2)c1
inactive: CRL-7250 -4.02% | HEK293 -80.6% | HaCat [1] | KB-3-1 | NIH3T3 3.19% | HACAT [2]

CC1OC(O[C@H]2CC[C@@]3(C)C(CC[C@]4(C)C3CC=C3C5CC(C)(C)CC[C@]5(C(=O)OC5OC(CO)C(OC6OCC(OC7OCC(O)C(O)C7O)C(O)C6O)C(O)C5O)CC[C@]34C)C2(C)C)C(O)C(O)C1OC1OC(CO)C(O)C(OC2OC(CO)C(O)C(O)C2O)C1O (stereo partly specified)
inactive: CRL-7250 -2.46% | HEK293 -5.73% | HaCat [1] | KB-3-1 2.43% | NIH3T3 -1.17% | HACAT [2] inactive [at 9.27 µM]

CC1(C)COC(=O)[C@@H]1O[C@@H]1O[C@H](CO)[C@@H](O)[C@H](O)[C@H]1O
inactive: CRL-7250 4.71% | HEK293 0.945% | HaCat [1] | KB-3-1 | NIH3T3 0.729% | HACAT [2]

NC[C@H]1CCC[C@@H](CNC(=O)[C@@H](Cc2c[nH]c3ccccc23)NC(=O)N2CCC3(C=Cc4ccccc43)CC2)C1
inactive: CRL-7250 0.396% | HEK293 -6.44% | HaCat [1] | KB-3-1 | NIH3T3 -1.79% | HACAT [2]

COc1cc(O)c(C(=O)O)c(CCc2ccccc2)c1
inactive: CRL-7250 -1.14% | HEK293 -6.57% | HaCat [1] | KB-3-1 9.04% | NIH3T3 -0.163% | HACAT [2]

CC1(C(=O)O)CCCC2(C)C3CCC4CC3(CCC12)CC4(O)CO (stereo unspecified)
inactive: CRL-7250 1.56% | HEK293 -16.5% | HaCat [1] | KB-3-1 5.7% | NIH3T3 0.753% | HACAT [2]
